Measured values published in the supplement of paper PMC6555819.

test system: VDR:RXRa (NR concentration 270 nM, RXRa partner concentration 90 nM); test: PBM binding z-score (relative to random genomic background probes); higher = stronger binding; sequences stand for … in GC…GCGATTGACAGCGTAGAATGAAGG
Description: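 Protein-binding microarray (Agilent 4x180K custom design, double-stranded 60-nt probes: 5' GC cap, 34-nt variable region, 24-nt constant primer region; full probe sequence given). Purified or IVT nuclear receptor:RXRα heterodimers (3:1 NR:RXRα, mostly 270:90 nM) or homodimers were incubated for 1 h in PBS with 2% milk and no ligand, then detected with Alexa488 antibodies. Fluorescence from o1-orientation probes (~5 replicates averaged) was converted to z-scores against 500 random hg19 background probes. Variable regions are seed direct-repeat (DR0–DR5) sites, all their single-nucleotide variants and half-site ablations.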

With TCTTGTTGATCAAAGGTTAAGAAAGCCGAAGCCT as the sequence, how does the PBM binding z-score read?
The PBM binding z-score was 1.56.

CCTACTGGGCCATGAAAGGTCATTGATTCAGTGA was tested. Which PBM binding z-score did it give?
Its PBM binding z-score is 3.82.

How did the PBM binding z-score turn out when CGAACTAGGTCAAAGGACAGTGTAAGGCGACGTA was run?
Its PBM binding z-score is 1.58.

ATATGTAGGTCATCGGGTCATTCAGTTTGCGCAT was tested. Which PBM binding z-score did it give?
Its PBM binding z-score is 6.28.

With CTACGTAGGTTAAGGGGGTCATTCAGTTTGAAAG as the sequence, how does the PBM binding z-score read?
Its PBM binding z-score is 7.58.

ATATGTAGGTTAAGGGTCATGCAGGTTGGTTCGC was tested. Which PBM binding z-score did it give?
The PBM binding z-score was 5.46.

CCTTACGGGTCACGGTTATAGCACGGGTGGTACG was tested. Which PBM binding z-score did it give?
Its PBM binding z-score is 3.87.

ATATGTAGGTTAGGGTCATTTAGAAAGTAGGGAA was tested. Which PBM binding z-score did it give?
The PBM binding z-score was 4.26.

CCTACTGGGCCACTCAGAGGTCATTGATCATATG was tested. Which PBM binding z-score did it give?
Its PBM binding z-score is 4.06.

CGTCCAAGGTCAAGGTCACTGAAAGAGACTCGAA was tested. Which PBM binding z-score did it give?
Its PBM binding z-score is 5.49.

With CAAACTAGGTCACCGGAAAGTCAAAGTCCGCATG as the sequence, how does the PBM binding z-score read?
The PBM binding z-score was 2.61.

With TAGCATAGGTCATGCGGGCCAGTATAGTGTCGGC as the sequence, how does the PBM binding z-score read?
Its PBM binding z-score is 4.32.

For CGAACTAGGTCACCAGGACAGTCAAGAGGTTGGA, which PBM binding z-score is on record?
Its PBM binding z-score is 2.18.

With ATCTCTAGGTAAAGTTCAGCGAAAGATCGATAGA as the sequence, how does the PBM binding z-score read?
The PBM binding z-score was 1.84.

CCAGACAGGTGAAAGGTAACTCACTCTGGTACGC was tested. Which PBM binding z-score did it give?
Its PBM binding z-score is 0.767.

How did the PBM binding z-score turn out when CGAACTAGGTCAAAGGACAGTTAAAGGCGACGTA was run?
The PBM binding z-score was 1.52.

For GATTCAGGGTCAGCTAGAGGCCAGAGTATGGAAA, which PBM binding z-score is on record?
The PBM binding z-score was 4.09.

How did the PBM binding z-score turn out when TCGAGCAGGTTACGGGGGCATTCAGGGATGAAGA was run?
The PBM binding z-score was 3.86.

CAAACTAGGTCACAGAGGGCAAAGTCCGTGCGTA was tested. Which PBM binding z-score did it give?
Its PBM binding z-score is 7.09.

Which PBM binding z-score does the source give for CGAACTAGGTCACAAGGACAGTGAAGAGGTTGGA here?
The PBM binding z-score was 1.83.

TAGCCTAGGTCATTCAGGGGTCAGTATAGAAAGC was tested. Which PBM binding z-score did it give?
The PBM binding z-score was 6.03.

TCGAGTAGGTTACGGGGCCATTCAGGGATGAAGA was tested. Which PBM binding z-score did it give?
The PBM binding z-score was 1.26.

With CCTTACGGGTCGCTGACAGGTTATAGCATTTGGA as the sequence, how does the PBM binding z-score read?
The PBM binding z-score was 0.961.

ATGTGTAGGTTACATCCGGGTCATTCAGGCTATG was tested. Which PBM binding z-score did it give?
The PBM binding z-score was 4.22.

Which PBM binding z-score does the source give for CGAACTAGGTCACCAGGCCAGTGAAGAGGTTGGA here?
The PBM binding z-score was 1.71.

For TCTCGGATGACACGAAAGGTCAGAGCTCGACATC, which PBM binding z-score is on record?
Its PBM binding z-score is 2.94.

For GACACAGGGTCAGCTAGAGGCCAGAGTATGGAAA, which PBM binding z-score is on record?
Its PBM binding z-score is 3.19.

Which PBM binding z-score does the source give for ATATGTAGGTTAGGGTCAATCAGAAAGTAGGGAA here?
Its PBM binding z-score is 3.8.

With AATACAGGGTCATTAGGCCAGAGTAGGTACGAAT as the sequence, how does the PBM binding z-score read?
Its PBM binding z-score is 4.61.

For CAAACTAGGTCACAGAGGTCAACGTCCGTGCGTA, which PBM binding z-score is on record?
Its PBM binding z-score is 7.74.

With CAAACTAGGTCACGAAAGGTCAAATTCGAATGAC as the sequence, how does the PBM binding z-score read?
Its PBM binding z-score is 6.93.

Which PBM binding z-score does the source give for AGAATGAGGTTAAGATTAGGGAAACAGAATACAT here?
The PBM binding z-score was 1.36.

For TCGAGTAGGTTACGGGGGCATTCGGGGATGAAGA, which PBM binding z-score is on record?
The PBM binding z-score was 4.16.

How did the PBM binding z-score turn out when GCTCGGGGGACAAGGTCAGAGCTTTGTCCGTAGA was run?
Its PBM binding z-score is 3.07.

Which PBM binding z-score does the source give for CGTCAAAGTTCATGGTAACGTAACAGAAAGCAGC here?
Its PBM binding z-score is 4.33.

Which PBM binding z-score does the source give for CCTTACGGGTCCCTGACAGGTTATAGCATTTGGA here?
The PBM binding z-score was -0.165.

CGAAATAGGTCAAAGGACAGTGAAAGGCGACGTA was tested. Which PBM binding z-score did it give?
The PBM binding z-score was 2.5.

How did the PBM binding z-score turn out when CAGCCTAGTTCAGGGCCAGTATAGGAGGAACGTT was run?
Its PBM binding z-score is -0.0838.

With CCGAGTAGGTTACGAGCGGGCATTCAGTGCGAAT as the sequence, how does the PBM binding z-score read?
Its PBM binding z-score is 0.355.

Which PBM binding z-score does the source give for ATATGGAGGTTAGCTGGGGTCATTCAGACTAGGC here?
The PBM binding z-score was 6.86.
